Assay outcomes (PubChem)
CYP2C9 act: human CYP2C9 activators, primary screen, biochemical, luminescence | 1.4% of 96,000 active | activation factor at 5 µM | Cytochrome P450 2C9 (Homo sapiens), P11712 | recombinant CYP2C9, luciferin-H conversion; hits give high values; factor 1 = untreated enzyme, 0 = blocked;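 active means activation factor of 2 or more for CYP2C9 at a 5 µM dose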
CYP2C9 inhib: blockers of cytochrome P450 2C9 activity – biochemical, luminescence, ADME assay, primary screen | P11712 | CYP2C9 Supersomes, luciferin-H conversion | inhibition, % at 5 µM | 20% of 96,000 active;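 active means blocking of liver enzyme CYP2C9 beyond about 50% at 5 µM, limit read from the data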
Pyk2 oligo antag: antagonists of Pyk2 self-association, primary screen, Q293 cells, FERM NanoBiT luminescence, HTS | hits give low values | Protein-tyrosine kinase 2-beta (Homo sapiens), Q14289 | z-score (the deposit names both 25 µM and 10 µM) | 0.83% of 99,000 active;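 active means Z-score of -3 or lower, scaled per plate to the spread of control and sample wells; inactive means z-score above -3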;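 further: negative z-score means lost luminescence so less FERM oligomerization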
CYP2C19 inhib: blockers of cytochrome P450 2C19 activity – biochemical, luminescence, ADME assay, primary screen | CYP2C19 Supersomes, luciferin-H EGE luminescence, 30 min | P33261 | inhibition, % at 5 µM | 21% of 96,000 active;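 active means CYP2C19 inhibition above a set limit at 5 µM in the primary screen, cut at about 50% in these data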
Target sequence (P33261 whole entry, looked up): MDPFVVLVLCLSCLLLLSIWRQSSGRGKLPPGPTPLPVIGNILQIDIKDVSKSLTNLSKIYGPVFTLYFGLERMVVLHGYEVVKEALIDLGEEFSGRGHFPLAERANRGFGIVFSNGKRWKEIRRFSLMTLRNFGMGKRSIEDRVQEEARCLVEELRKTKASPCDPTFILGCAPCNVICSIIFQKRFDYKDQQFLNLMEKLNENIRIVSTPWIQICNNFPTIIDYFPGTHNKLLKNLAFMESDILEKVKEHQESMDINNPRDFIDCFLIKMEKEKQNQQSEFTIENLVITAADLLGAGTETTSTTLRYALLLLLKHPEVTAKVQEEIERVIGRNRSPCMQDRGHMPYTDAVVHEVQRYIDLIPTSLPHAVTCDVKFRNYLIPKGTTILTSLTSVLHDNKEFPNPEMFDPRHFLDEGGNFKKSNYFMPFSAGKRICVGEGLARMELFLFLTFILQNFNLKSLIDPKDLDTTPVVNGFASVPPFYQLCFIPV
Cav3 T inh: Cav3.2 calcium influx blockers – cell-based, Fluo-4 calcium fluorescence, FDSS, MLSMR library, primary screen; Voltage-dependent T-type calcium channel subunit alpha-1H (Homo sapiens), O95180; Cav3.2-expressing cells; hits give low values; B-score at 10 µM; 4% of 100,000 active; AID 449739, 2010;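 active means single-dose well whose peak fluorescence ratio is a statistical outlier from its plate by either plate-standardised score or position-corrected B-score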
CYP2C19 act: human CYP2C19 activators, primary screen, biochemical, luminescence; recombinant CYP2C19, luciferin-H EGE luminescence; hits give high values; 0 = fully inhibited enzyme, 1 = untreated enzyme; activation factor at 5 µM; 96,000 tested, under 10 active; AID 1025, 2008;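 active means activation factor of at least 2 at 5 µM in the primary screen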
Of the large screens only hits and unclear results are named; the others gave an inactive call. Compounds with a hit are over-represented: about 27% of the library has one in this group of screens.

Cc1cc(C)nc(SCc2nc3ccccc3n2C)n1	none
CCC(=O)Nc1cccc(-c2cnc3ccccc3n2)c1	CYP2C19 inhib 51
Cc1ccc(N2C(=O)c3ccc(C(=O)N4CCN(c5ccccc5F)CC4)cc3C2=O)cc1	none (no result: Pyk2 oligo antag)
Cn1cnnc1SC(C(=O)Nc1cc(Cl)cc(Cl)c1)c1ccccc1 (stereo not drawn)	none
Cc1nonc1NC(=O)CSc1nc2cc(Cl)ccc2c2c1CCCC2	none
CCCc1cc(=O)n2[nH]c(C)c(-c3ccccc3)c2n1	none
COc1ccc2c(c1)-c1c(ssc1=S)C(C)(C)N2C(=O)CSC1=NCCS1	CYP2C9 inhib 73, CYP2C19 inhib 72
CC(C)CNC(=O)c1cccc(NC(=O)Cc2ccc(Br)cc2)c1	none (no result: CYP2C9 act, CYP2C9 inhib, CYP2C19 inhib, Cav3 T inh, CYP2C19 act)
Cc1c(NC(=O)C(C)NCC2CCCO2)c(=O)n(-c2ccccc2)n1C (stereo not drawn)	none
Cc1ccc(/C(N)=N/OC(=O)COc2ccccc2Cl)cc1	none
Cc1ccc(S(=O)(=O)n2ccc(-c3cccc(OCc4c(F)cccc4Cl)c3)n2)cc1	CYP2C9 inhib 68.3
O=C(NCc1cccs1)C(NS(=O)(=O)c1cccc2nsnc12)c1ccccc1 (stereo not drawn)	CYP2C9 inhib 55.1
Brc1ccccc1OCCCn1cnc2ccccc21	CYP2C9 inhib 60, Pyk2 oligo antag -3.9, CYP2C19 inhib 58
COCC(=O)N(Cc1ccc(OC)cc1)Cc1nc2ccccc2c(=O)[nH]1	none
CCN(C(=O)c1cc(Cl)ccc1OC)C1CCCCC1	CYP2C9 inhib 96, CYP2C19 inhib 95 (no result: Cav3 T inh)
COc1cccc(NC(=O)COC(=O)c2ccc(S(=O)(=O)NCc3ccco3)cc2)c1	CYP2C9 inhib 86.0
C(=C1/CCCC2=C1Nc1ncnn1C2c1ccccc1)/c1ccccc1 (stereo not drawn)	none (no result: Pyk2 oligo antag)
CCN(CC)C(=O)CSc1nnc(-c2ccco2)o1	none (no result: CYP2C9 act, CYP2C9 inhib, CYP2C19 inhib, CYP2C19 act)
CCO[C@@H]1OC(C(=O)N2CCN(C)CC2)=C[C@H](c2ccc(C(F)(F)F)cc2)[C@H]1CCCO	none (no result: CYP2C9 act, CYP2C9 inhib, Pyk2 oligo antag, CYP2C19 inhib, CYP2C19 act)
CCOc1cc2c(C#N)c(N3CCCCC3)nc(N)c2c(N)n1	CYP2C9 inhib 90.5, CYP2C19 inhib 62.1
COc1cc(/C=C(\NC(=O)c2ccccc2)C(=O)Nc2cccc(O)c2)c([N+](=O)[O-])cc1OC	none
CC(=O)Nc1ccc(S(=O)(=O)N2CCN(Cc3cccnc3)CC2)cc1	none
CNc1cnn(-c2ccc(C)cc2)c(=O)c1Cl	none
Cc1ccc(S(=O)(=O)NC(CC(=O)NCc2ccco2)c2ccco2)cc1 (stereo not drawn)	none
COc1cc(C(=O)N2CCC(O)(c3ccccc3)CC2)cc(OC)c1OC	CYP2C9 inhib 79, CYP2C19 inhib 66
CN(C)S(=O)(=O)c1ccc(C(=O)Nc2ccc(CN3CCCC3)cc2)cc1	none
CC(C)C(C(=O)Nc1ncn[nH]1)N1C(=O)c2ccccc2C1=O (stereo not drawn)	none
COc1cc(OC)c(C2CC(=O)N3CN(c4ccc(C)cc4)CSC3=C2C#N)cc1OC (stereo not drawn)	none (no result: Cav3 T inh)
O=C(Nc1cc2c(cc1Cl)OCCCO2)c1ccccc1	none
C=CCn1c(O)c(C2=c3ccccc3=NC2=O)s/c1=N/c1nccs1	CYP2C9 inhib 61.0 (no result: Pyk2 oligo antag, Cav3 T inh)
CCCCS(=O)(=O)c1sc2nc3c(cc2c1N)CCCC3	none
C=CCn1c(SCc2ccc(C#N)cc2)nnc1-c1cccc(Cl)c1	CYP2C9 inhib 64, CYP2C19 inhib 97, Cav3 T inh -4.9
Cc1cc(NC(=O)CSc2nnc(-c3c[nH]c4ccccc34)n2C)no1	none (no result: CYP2C9 act, CYP2C9 inhib, Pyk2 oligo antag, CYP2C19 inhib, CYP2C19 act)
N#CC(C(=O)NCc1ccco1)c1nc2ccccc2nc1N1CCOCC1 (stereo not drawn)	CYP2C9 inhib 88, CYP2C19 inhib 79, Cav3 T inh -3.6
CC(=O)c1c(O)cc(O)c(C(C)=O)c1O	Cav3 T inh -5.43 (no result: CYP2C9 act, CYP2C9 inhib, Pyk2 oligo antag, CYP2C19 inhib, CYP2C19 act)
CCN1C(=O)C2C(C1=O)N1C(c3cccs3)C3C(=O)N(CC)C(=O)C3N1C2c1cccs1 (stereo not drawn)	none
CC(c1ccccc1F)n1cc(C(=O)NCc2ccncc2)nn1 (stereo not drawn)	CYP2C9 inhib 69, CYP2C19 inhib 54
O=C(NCCc1ccccc1F)C1CCCN1S(=O)(=O)c1ccccc1 (stereo not drawn)	CYP2C19 inhib 79
COc1ccc(N2CC(C)Cn3c2nc2c3c(=O)[nH]c(=O)n2C)cc1 (stereo not drawn)	none
Cc1ccc(-n2c(SCC(=O)OC(C)C)nnc2-c2ccco2)cc1	CYP2C9 act 2.3
O=c1c2ccccc2nc(N2CCN(c3ccccc3)CC2)n1Cc1ccccc1	CYP2C9 inhib 70.8, Cav3 T inh -5.38 (no result: Pyk2 oligo antag)
C#Cc1ccc([C@H]2C=C(C(=O)N3CCOCC3)O[C@@H](OCC)[C@@H]2CCCO)cc1	none (no result: CYP2C9 act, CYP2C9 inhib, Pyk2 oligo antag, CYP2C19 inhib, CYP2C19 act)
CCn1c(CSc2nc3ccccc3s2)nc2ccccc21	CYP2C19 inhib 98, Cav3 T inh -5.7
CC(=O)Nc1ccc(C(=O)CSc2ncn(-c3ccccc3)n2)cc1	CYP2C9 inhib 74.9, CYP2C19 inhib 67.3
NC(=O)c1c(NC(=O)c2cccs2)sc2c1CCCCCC2	CYP2C9 inhib 84.7, CYP2C19 inhib 83.5
COCCN1CCN(C(=O)c2ccc3c(c2)S(=O)(=O)c2ccccc2C3=O)CC1	none (no result: CYP2C9 act, CYP2C9 inhib, Pyk2 oligo antag, CYP2C19 inhib, CYP2C19 act)
Cc1cccc(NCc2ccccc2O)c1	CYP2C9 inhib 51.4, CYP2C19 inhib 92.2
Cc1cc(N2CCCCC2)n2ncc(-c3ccc(Cl)cc3)c2n1	CYP2C9 inhib 57
c1coc(-c2nc3c([nH]2)CCc2nonc2-3)c1	none
CCn1c(=O)cc(OCC(=O)Nc2ccc(C)cn2)c2ccccc21	none
CCC(=O)N1CCN(c2ccc(Cl)cc2NC(=O)Cc2ccc(Cl)cc2)CC1	CYP2C19 inhib 51
O=C(O)CC(c1cccc2ccccc12)n1cccc1 (stereo not drawn)	CYP2C9 inhib 51
CNc1oc(Cc2cccc3ccccc23)nc1C#N	CYP2C19 inhib 96
CN(C(=O)CCc1nc2ccccc2s1)c1ccccc1	CYP2C19 inhib 70.1
COc1ccc(OCC(=O)N2CCN(S(=O)(=O)c3ccc(Cl)cc3)CC2)cc1	none
c1ccc(-n2nnnc2-n2ccnc2)cc1	none
COc1ccc(-c2[nH]ncc2-c2ccc(Cl)cc2)c(O)c1	CYP2C19 inhib 75
COc1ccc(OCCNS(=O)(=O)c2ccccc2)cc1	CYP2C9 inhib 82, CYP2C19 inhib 86
